Most compounds without a hit are left out; they make up all but 19% or so of the library.
TDP1 cell CPT: qHTS for Inhibitors of human tyrosyl-DNA phosphodiesterase 1 (TDP1): qHTS in cells in presence of CPT; chicken DT40 Tdp1-/-;hTDP1 cells + 20 nM CPT, ATP luminescence, 48 h; Potency, µM (highest dose often 46.2 µM), for inactives: top-dose activity change, negative = growth inhibition, hits mostly inhibitors; 420,000 compounds, 12% hits; AID 686979, 2013; note: nearly all actives have a fitted effect of over 55% in size
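Chicken DT40 Tdp1-/- cells complemented with human TDP1, 400 cells/well, exposed to compounds plus 20 nM camptothecin for at least 48 h at 37 C; viability read as ATP content by CellTiter-Glo luminescence.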
Gal4-VP16 FLuc: VP16 counterscreen qHTS for inhibitors of ROR gamma transcriptional activity. AID 2546, 2010. Potency, µM (series often up to 53.6 µM), for inactives: top-dose activity, negative = inhibition, usual class: inhibitors. Drosophila S2 Gal4-VP16 UAS-luciferase, luminescence, 20 h. 310,000 compounds, 3.5% hits;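 note: Gal4-VP16 expression switched on by copper sulfate through the metallothionein promoter; nearly all actives have a fitted effect of over 50% in size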
TDP1 cell noCPT: qHTS for Inhibitors of human tyrosyl-DNA phosphodiesterase 1 (TDP1): qHTS in cells in absence of CPT; DT40 Tdp1-/- hTDP1 cells, no CPT, ATP luminescence, 48 h; Potency, µM (top dose mostly 46.2 µM), for inactives: top-dose activity change, negative = growth inhibition, most hits filed as inhibitors; 420,000 compounds, 15% hits; AID 686978, 2013; note: nearly all actives have a fitted effect of over 55% in size
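Growth of hTDP1-complemented DT40 Tdp1-knockout cells is measured by ATP luminescence after at least 48 hr compound exposure at 37 °C, with DMSO substituting for the 20 nM CPT used in the parallel screen.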
TDP1 inh: qHTS Assay for Inhibitors of Tyrosyl-DNA Phosphodiesterase (TDP1). Potency, µM (doses to about 130 µM), for the others: at the top dose activity change, negative = inhibition, actives largely listed as inhibitors. recombinant TDP1, AlphaScreen DNA substrate cleavage. 350,000 compounds, 0.28% hits. Tyrosyl-DNA phosphodiesterase 1 (Homo sapiens), Q9NUW8; note: nearly all actives have a fitted effect of over 40% in size
Target sequence (Q9NUW8 whole entry, looked up): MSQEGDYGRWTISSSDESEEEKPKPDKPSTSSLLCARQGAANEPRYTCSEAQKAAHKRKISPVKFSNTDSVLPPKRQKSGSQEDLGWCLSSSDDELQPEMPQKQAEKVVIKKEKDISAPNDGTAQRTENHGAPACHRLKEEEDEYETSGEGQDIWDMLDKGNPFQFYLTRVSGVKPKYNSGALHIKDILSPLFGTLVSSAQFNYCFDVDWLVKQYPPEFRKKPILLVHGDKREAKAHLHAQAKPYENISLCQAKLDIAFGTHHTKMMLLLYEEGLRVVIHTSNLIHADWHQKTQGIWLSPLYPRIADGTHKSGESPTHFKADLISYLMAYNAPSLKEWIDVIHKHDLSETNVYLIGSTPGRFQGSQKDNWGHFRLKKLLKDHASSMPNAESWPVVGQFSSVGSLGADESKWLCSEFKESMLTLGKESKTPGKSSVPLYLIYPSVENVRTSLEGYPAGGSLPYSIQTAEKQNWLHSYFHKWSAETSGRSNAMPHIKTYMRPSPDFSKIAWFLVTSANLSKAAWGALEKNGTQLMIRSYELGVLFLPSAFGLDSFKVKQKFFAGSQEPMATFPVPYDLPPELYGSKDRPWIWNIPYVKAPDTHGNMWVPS
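E. coli-derived human Tdp1, 1 nM final. Cpd preinc 15 min RT; substrate 15 nM final, 5 min RT; AS bead mix 10 ug/ml final, 10 min RT. Signal loss = tyrosine-FITC cleavage. No-enzyme wells = max signal.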
RORg inh: qHTS for inhibitors of ROR gamma transcriptional activity; 310,000 compounds, 5.4% hits; Drosophila S2 Gal4-RORgamma UAS-luciferase reporter, 20 h; Potency, µM (top dose mostly 53.6 µM), without a hit: at the highest dose activity change, negative = inhibition, actives largely listed as inhibitors; note: nearly all actives have a fitted effect of over 60% in size
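ROR gamma transcriptional activity was tracked as Gal4-UAS luciferase output in stably transfected Drosophila Schneider cells, with compound added 1 hr before 700 uM copper sulfate induction and a 20 hr ambient-temperature incubation.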
* = called active by the depositor; ? = inconclusive; / = not tested or not shown; [ ] = another dose, or the depositor's remark. Calls come from the whole dose curve; as a rule, active = well fitted curve in the direction sought with a large enough effect; inconclusive = small, poorly fitted or top-dose-only effect, or another doubt; inactive = no such curve, though single readings can be large; an effect the other way counts as inactive or inconclusive. % is set by controls: 0 for no effect and ±100 for the full control effect; potency is the fitted concentration of half-maximal effect.

SMILES	TDP1 cell CPT	Gal4-VP16 FLuc	TDP1 cell noCPT	TDP1 inh	RORg inh
CNC(=O)NC(=O)COC(=O)/C=C/c1cccc(Br)c1	-5%	-1%	11%	5%	0%
S=C(Nc1ccccc1)N1CCc2ccccc21	4%	16µM*	-1%	/	11µM*
CNC(=S)N/N=C/C1=CCC2CC1C2(C)C (stereo not given)	7.3µM*	2.5µM*	?	-3%	1.3µM*
Cc1ccc(C2CCN(C(=O)Nc3ccc(Cl)c(Cl)c3)C2)cc1 (stereo not given)	?	/	26µM*	-3%	/
O=S(=O)(c1ccc2c(c1)OCCO2)N1CCN(c2ncnc3sccc23)CC1	5.2µM*	11µM*	2.3µM*	0%	?
COc1ccc(CNc2nc(=S)[nH]c3cc(OC)c(OC)cc23)cc1	-29%	?	?	/	16µM*
OC1OC[C@@H](O)[C@H](O)[C@H]1O (stereo not given in full)	/	-2%	/	6%	1%
CN(C)c1ccc(/C=N/NC(=O)c2ccc3c(c2)OCCO3)cc1	-28%	-19%	-15%	7%	?
O=C1/C(=C/c2ccc(O)cc2)CCc2ccc([N+](=O)[O-])cc21	?	1%	16µM*	3%	32%
COc1ccccc1C(=O)NNC(=O)c1cccc(Br)c1	-3%	-9%	-1%	/	?
COc1ccc(-c2ncc(CN3CCC(CO)(Cc4cccc(OC)c4)CC3)cn2)cc1	?	-4%	?	5%	31%
CC1=C(C#N)C(c2ccc(O)cc2)C(C#N)=C(C)N1	19%	1%	-8%	-3%	-11%
COc1ccc(Cl)cc1NC(=S)NCCC(c1ccccc1)c1ccccc1	23µM*	4.5µM*	23µM*	3%	7.1µM*
CC(C)n1c(-c2ccccc2)nc(=S)c2c1CCCC2	/	-6%	/	4%	?
O=C(NCCC1=CCCCC1)C1CCC(CNc2nc(=S)[nH]c3ccccc23)CC1 (stereo not given)	?	-5%	16µM*	8%	?
O=C(CNC(=O)c1ccccc1)N/N=C/c1cc(Br)ccc1O	7.3µM*	7.1µM*	7.3µM*	3%	2.5µM*
CCOc1ccc(/C=C/c2ccc3ccccc3[n+]2C)cc1OCC	4µM*	/	2µM*	/	/
CCOC(=O)C1=C(CN2CCN(c3ccc(OC)cc3)CC2)NC(=O)NC1c1ccc(Cl)cc1 (stereo not given)	21µM*	/	15µM*	12%	/
CCOC(=O)c1ccc(NS(=O)C23CC4CC(CC(C4)C2)C3)cc1 (stereo not given)	?	/	-10%	3%	-17%[0.365 µM]
CCOC(=O)C1=C(C)N=c2s/c(=C3/C(=O)Nc4ccccc43)c(=O)n2C1c1ccc(C)cc1 (stereo not given)	26µM*	-9%	23µM*	-5%	-34%
Clc1ccccc1/C=N/Nc1cc(N2CCOCC2)ncn1	22%	?	2%	/	27%
O=C(NCCc1ccc(F)cc1)C(=O)NCC(c1cccs1)S(=O)(=O)c1cccs1 (stereo not given)	?	/	26µM*	-3%	/
COC(=O)[C@]1(C)CCC[C@]2(C)c3ccc(C(C)C)cc3C(=O)CC12 (stereo not given in full)	?	-2%	23µM*	-6%[56.1 µM]	1%
Cc1cccc2c(N=Nc3ccccc3)c(O)[nH]c12	-3%	-4%	-2%	/	-17%
Cc1oncc1C(=O)Nc1ccc2ccccc2c1	-17%	/	-23%	1%	/
SMILES	TDP1 cell CPT	Gal4-VP16 FLuc	TDP1 cell noCPT	TDP1 inh	RORg inh
CC(C)(C)c1ccc(CNc2ccc([N+](=O)[O-])cn2)cc1	?	-7%	23µM*	0%	?
Nc1nc(=S)c2ncn(C3OC(CO)CC3O)c2[nH]1 (stereo not given)	-18%	/	12µM*	/	/
COc1cccc(/C=N/NC(=S)Nc2cccc(S(=O)(=O)N(C)C)c2)c1	4.1µM*	4.5µM*	8.2µM*	/	1.6µM*
C(=C\c1ccccc1)/CN1CCN(C(c2cccc3ccccc23)c2nnnn2C2CCCC2)CC1 (stereo not given)	21µM*	/	9.2µM*	/	/
Cc1ccc(NS(=O)(=O)c2cc(-c3cnc(C4CC4)o3)ccc2C)cc1Cl	7.3µM*	/	5.2µM*	6%	/
COc1ccc(CCNC(=O)C2CCN(Cc3nc(-c4ccc(Cl)cc4)oc3C)CC2)cc1OC	-15%	/	?	/	/
Cc1c(N2C(=O)CS/C2=N\N=C\c2ccc(Br)cc2)c(=O)n(-c2ccccc2)n1C	0%	-4%	1%	6%	16%
Cc1ccc2nc(NCc3ccccc3)c3nnnn3c2c1	-21%	/	-19%	6%	/
COc1cc2[nH]c(=S)nc(NCc3ccc(C)cc3)c2cc1OC	?	18µM*	23µM*	/	6.3µM*
C/C(=N\NC(=O)c1cc(C)oc1C)c1ccc2c(c1)OCO2	3%	14%	0%	11%	-8%
COc1ccccc1-c1nnc(C2CCN(C(=O)c3cccc(Cl)c3)CC2)o1	?	/	16µM*	6%	/
N#C/C(=C/c1ccc(F)cc1)C(N)=S	-13%	-8%	-27%	10%	?
C=CCn1c(O)c(N=Nc2ccccc2O)c2ccccc21	?	/	18µM*	5%	/
O=C(Nc1ccccc1)C(c1ccccc1)c1ccccc1	-2%	-14%	-27%	/	-20%
CN(C)C(=O)c1ccc2c3c(cccc13)CC2	12%	19%	1%	5%	12%
CCCCNC(=O)C1CCN(Cc2nc(-c3ccc(OC)c(OC)c3)oc2C)CC1	-11%	/	-24%	1%	/
COc1cc(OC)cc(C(=O)NCc2ccc3[nH]c(C)cc3c2)c1	-4%	-23%	7%	-3%	6%

Source: PubChem (National Center for Advancing Translational Sciences (NCATS))
